# Results from article PMC4336329 (PLoS ONE, 2015).
# Among all 310,000 compounds or so, about 14,000 (4.5%) showed an effect of 50% or more. The effect is printed as a negative number. What follows is part of a selection rich in strong results, with near analogues and random picks from the rest.
# Molecular target: human ether-à-go-go-related gene (hERG) potassium channel (human, UniProt Q12809)
# Assay: primary screen, population patch clamp on CHO cells stably expressing hERG; higher = less effect of the substance
# 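Also: peak tail current of the secondary pulse compared with the same well before compound.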
# Chain of human ether-à-go-go-related gene (hERG) potassium channel (Q12809 whole entry, looked up): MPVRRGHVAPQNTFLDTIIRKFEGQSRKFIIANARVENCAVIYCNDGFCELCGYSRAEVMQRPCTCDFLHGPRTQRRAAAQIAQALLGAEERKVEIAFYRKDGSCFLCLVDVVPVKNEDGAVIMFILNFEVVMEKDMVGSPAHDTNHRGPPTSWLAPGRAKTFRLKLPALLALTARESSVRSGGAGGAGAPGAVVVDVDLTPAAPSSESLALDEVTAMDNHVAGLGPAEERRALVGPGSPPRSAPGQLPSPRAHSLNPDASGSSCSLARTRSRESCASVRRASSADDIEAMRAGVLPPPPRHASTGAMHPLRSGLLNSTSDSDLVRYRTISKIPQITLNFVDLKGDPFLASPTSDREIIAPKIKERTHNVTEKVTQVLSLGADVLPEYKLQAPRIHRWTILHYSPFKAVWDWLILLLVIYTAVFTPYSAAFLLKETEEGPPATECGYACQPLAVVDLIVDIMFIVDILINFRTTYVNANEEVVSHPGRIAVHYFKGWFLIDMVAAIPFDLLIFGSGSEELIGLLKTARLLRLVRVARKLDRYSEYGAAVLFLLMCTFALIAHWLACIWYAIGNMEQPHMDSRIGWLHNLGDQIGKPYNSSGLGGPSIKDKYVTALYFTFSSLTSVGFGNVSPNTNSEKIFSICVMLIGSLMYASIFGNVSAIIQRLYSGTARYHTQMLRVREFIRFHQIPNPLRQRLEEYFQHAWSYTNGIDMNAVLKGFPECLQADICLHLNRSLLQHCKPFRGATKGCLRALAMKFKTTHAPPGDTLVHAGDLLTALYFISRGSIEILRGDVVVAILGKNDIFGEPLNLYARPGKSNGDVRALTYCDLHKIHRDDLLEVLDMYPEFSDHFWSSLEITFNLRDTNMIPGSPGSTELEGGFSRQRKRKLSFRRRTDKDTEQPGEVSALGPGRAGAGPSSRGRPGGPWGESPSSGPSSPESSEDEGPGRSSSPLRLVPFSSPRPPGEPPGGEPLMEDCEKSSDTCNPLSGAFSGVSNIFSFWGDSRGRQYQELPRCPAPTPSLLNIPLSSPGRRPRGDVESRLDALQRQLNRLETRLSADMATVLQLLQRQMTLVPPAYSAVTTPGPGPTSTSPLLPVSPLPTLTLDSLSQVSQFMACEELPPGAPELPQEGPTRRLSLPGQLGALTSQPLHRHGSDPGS
row,Compound,"hERG current change (%, negative = inhibition) at 10uM [%]"
1,O=S(=O)(Nc1cccc(F)c1)c1cccc2nsnc12,3.21
2,CCOC(=O)C1CCC2(CC1)C(C#N)=C(N)Oc1n[nH]c(C)c12 (stereo not drawn),-14.2
3,O=C(c1ccc(N2CCCC2)c([N+](=O)[O-])c1)N1CCN(c2ccccn2)CC1,-21.8
4,O=c1c2ccccc2nc2n1C(CSCc1ccccc1)CS2 (stereo not drawn),-37.1
5,CCN1CCC(NC(=O)Nc2cccc(C(F)(F)F)c2)CC1,-51.1
6,C=CCOC(=O)C1=C[C@@H](c2cn(C(C)=O)c3ccccc23)C[C@@H](OCc2ccc(CO)cc2)O1,-93.5
7,COc1ccc(-c2cc(C)no2)cc1S(=O)(=O)NCCCN(C)Cc1ccccc1,-29.9
8,Cc1cccc(NC(=O)CN2CCN(CC(=O)NCc3ccc(Cl)cc3Cl)CC2)c1C,-18.2
9,CC(=O)N1CCc2c(sc(NC(=O)CCS(=O)(=O)c3ccc(C)cc3)c2C(N)=O)C1,2.54
10,Cc1c(C(=O)NCCN2CCCC(O)C2)oc2c(F)cccc12 (stereo not drawn),-1.78
11,CC(C(=O)NCC1CCCO1)n1cccc1C(=O)c1ccccc1 (stereo not drawn),15.1
12,CCC(=O)N1CCN(c2ccc(NC(=O)COc3cccc(C)c3C)cc2)CC1,-12
13,O=C(CCc1nc2cccnc2n1Cc1ccccc1)NCCc1ccc(Cl)cc1,-78.6
14,CN1CCN(C(=O)c2c(O)c3cccc4c3n(c2=O)CCC4)CC1.Cl,6.48
15,Cc1cc(OC(C)C(=O)NCCN2CCOCC2)c2c(C)c(C)c(=O)oc2c1 (stereo not drawn),9.89
16,CCCCN(CCCC)Cc1cc2ccccc2c2c1COC2,-54.6
17,COc1cc(CC(=O)OCC(=O)Nc2cc([N+](=O)[O-])ccc2Cl)cc(OC)c1OC,-50
18,COc1ccc(C2=NS(=O)(=O)N(C)C(C(=O)Nc3ccc4c(c3)OCO4)=C2)cc1,-4.37
19,Cc1ccc2nc(-c3ccncc3)c(NC3CCCCC3)n2c1,9.35
20,Cc1ccc(C2CC(=O)C(C=NCCN3CCN(C(=O)Cc4ccccc4)CC3)=C(O)C2)cc1 (stereo not drawn),-42.8
21,CCOC(=O)C1CCN(Cc2cn[nH]c2-c2ccccc2)CC1.O=C(O)C(=O)O,-9.8
22,CC(=O)c1cccc(N(C(=O)Cn2nnc3ccccc32)C(C(=O)NCc2ccccc2)c2ccccn2)c1 (stereo not drawn),-39
23,Cc1c(OCC(=O)NCCN2CCOCC2)ccc2c1oc(=O)c1ccccc12,-59.6
24,O=C(O)CN(Cc1ccccc1)S(=O)(=O)c1ccc(F)cc1,2.09
25,CCN(CC(=O)NCc1ccc(F)cc1)S(=O)(=O)c1ccc(C)cc1,-43.6
26,CCN(CC(=O)Nc1c(F)cccc1F)C(=O)CSc1ccccc1,8.37

row,Compound,"hERG current change (%, negative = inhibition) at 10uM [%]"
1,COc1ccc(-c2nnc3ccc(SCC(=O)N4CCCC4)nn23)cc1,-15.2
2,OC1=C(O)c2nc3ccccc3nc21,-1.17
3,COc1ccc(/C=N/NC(=O)C(=O)N2CCN(c3ccccc3OC)CC2)cc1,-27.6
4,COc1cccc(CN(C)C(=O)c2ccc(OCC(=O)Nc3cccc(C(F)(F)F)c3)c(OC)c2)c1,-26.2
5,CCCc1nc2oc3c(=O)[nH]cnc3c2c2c1CCCC2,-56.5
6,COc1ccc(OCC(O)CN2CC(C)OC(C)C2)cc1.Cl (stereo not drawn),17.5
7,COc1cc(S(=O)(=O)NCC2CCCO2)c(OC)cc1Cl (stereo not drawn),10.6
8,O=C(Nc1ccc(F)cc1)N1CCN(C/C=C/c2ccccc2)CC1,-68.6
9,CCSc1ccccc1C(=O)Nc1ccc([N+](=O)[O-])cc1OC,-51.9
10,COc1ccc(C(=O)CCC(=O)NCCc2c[nH]c3ccccc23)cc1OC,21.2
11,Cc1sc2nc(CN3CCOCC3)nc(NCCc3ccccc3)c2c1C,-30
12,C#Cc1ccc([C@H]2C=C(C(=O)N3CCN(Cc4ccccc4)CC3)O[C@@H](OCC)[C@@H]2CCCO)cc1,-19.6
13,COc1cc(OC)c(C#N)c(S(=O)(=O)Cc2ccccc2)c1,-3.9
14,COc1cc2c(cc1OC)CN(C(=S)Nc1ccc(OC(F)F)cc1)CC2,-38.8
15,CCN(CC)CCCNC(=O)c1c(O)c2ccccc2n(Cc2ccccc2)c1=O.Cl,-63.8
16,COC(=O)C1=C(O)/C(=C\c2ccc(OCC(=O)Nc3ccccc3OC)cc2)N=C1C,0.751
17,COc1ccc(CCNC(=O)CN2C(=O)COc3ccc(S(=O)(=O)N4CCOCC4)cc32)c(OC)c1,-28.1
18,CS(=O)(=O)c1ccc2nc(NC(=O)c3ccc(Cn4cc(Br)cn4)o3)sc2c1,-27.1
19,CCCCCCC1CC(CCC(=O)Nc2ccc([N+](=O)[O-])cc2)C(=O)O1 (stereo not drawn),3.95
20,CN(C)S(=O)(=O)c1ccc(Cl)c(C(=O)NC2CCCCCCC2)c1,7.33
21,COc1ccc(CCC(=O)N2CCN(c3ccc([N+](=O)[O-])cc3)CC2)cc1OC,-81.5
22,O=C(Nc1ccnn1C1CCN(Cc2ccccc2F)CC1)C1CCCC1,-45.4
23,CC(=O)c1ccc(NC(=O)C2CCCN(C(=O)c3ccc(Cl)cc3)C2)cc1 (stereo not drawn),-29.7
24,O=C(NCCN1CCOCC1)/C(=C/c1ccc(F)cc1)NC(=O)c1ccccc1,-67.8
25,COc1ccc(-c2nnc(N3CCOCC3)c3ccccc23)cc1,-2.78
